Measured values published in PubChem BioAssay (NCATS).
Records with an inconclusive call do not appear. Activity calls are given as the source filed them. Calls come from the whole dose curve; as a rule, active = well fitted curve in the direction sought with a large enough effect; inconclusive = small, poorly fitted or top-dose-only effect, or another doubt; inactive = no such curve, though single readings can be large; an effect the other way counts as inactive or inconclusive.

The compounds below were run against Rap guanine nucleotide exchange factor 3 (Homo sapiens) (UniProt O95398) (assay: Confirmatory qHTS for agonist of cAMP-regulated guanine nucleotide exchange factor 3 (EPAC1) (AID 1645881;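 note: EPAC1 catalysed release of BODIPY-GDP from Rap1B seen as fluorescence loss; nearly all actives have a fitted effect of over 75% in size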)). Settings: EPAC1 Rap1B BODIPY-GDP exchange fluorescence, 100% = cAMP control response; series mostly up to 154 µM; activation: at the top concentration.
Sequence of Rap guanine nucleotide exchange factor 3 (Homo sapiens) (O95398 whole entry, looked up): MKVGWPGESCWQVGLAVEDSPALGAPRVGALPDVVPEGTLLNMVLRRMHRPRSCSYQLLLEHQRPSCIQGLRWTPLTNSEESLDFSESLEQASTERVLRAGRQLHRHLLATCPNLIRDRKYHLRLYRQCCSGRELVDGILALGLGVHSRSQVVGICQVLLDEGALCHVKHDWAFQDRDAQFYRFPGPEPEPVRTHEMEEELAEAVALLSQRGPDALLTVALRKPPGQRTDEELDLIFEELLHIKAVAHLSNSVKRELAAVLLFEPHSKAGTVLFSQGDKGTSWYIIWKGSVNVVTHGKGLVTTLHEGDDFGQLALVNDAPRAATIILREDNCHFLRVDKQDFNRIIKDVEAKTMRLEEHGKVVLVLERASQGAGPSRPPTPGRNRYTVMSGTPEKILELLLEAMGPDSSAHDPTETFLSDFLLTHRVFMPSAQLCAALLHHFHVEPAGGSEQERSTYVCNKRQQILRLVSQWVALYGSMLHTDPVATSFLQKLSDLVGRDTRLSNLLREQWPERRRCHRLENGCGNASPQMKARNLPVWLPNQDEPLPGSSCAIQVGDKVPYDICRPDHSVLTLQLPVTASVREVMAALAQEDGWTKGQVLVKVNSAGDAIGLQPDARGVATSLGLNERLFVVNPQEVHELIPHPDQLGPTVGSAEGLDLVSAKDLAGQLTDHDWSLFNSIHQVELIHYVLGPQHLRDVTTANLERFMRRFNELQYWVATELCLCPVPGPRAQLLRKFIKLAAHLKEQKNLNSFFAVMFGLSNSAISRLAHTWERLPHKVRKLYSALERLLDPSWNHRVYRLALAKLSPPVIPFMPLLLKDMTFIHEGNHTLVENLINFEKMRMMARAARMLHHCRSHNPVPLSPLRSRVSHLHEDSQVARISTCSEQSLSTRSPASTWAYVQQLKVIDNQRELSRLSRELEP

| SMILES | activation |
| --- | --- |
| Clc1ccc(CO/N=C(\Cn2ccnc2)c2ccc(Cl)cc2Cl)c(Cl)c1 | 9.59% (inactive) |
| C[C@H](N)[C@H](O)c1ccc(O)c(O)c1 | 5.43% (inactive) |
| Clc1ccc(CSC(Cn2ccnc2)c2ccc(Cl)cc2Cl)cc1 (configuration not stated) | 7.4% (inactive) |

These compounds were tested against Nuclear receptor subfamily 1 group I member 3 (Homo sapiens) (UniProt Q14994) (assay: Primary qHTS for antagonist of constitutive androstane receptor (CAR) against the NCATS DSHEA and TCM libraries (AID 1794836;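 note: HepG2 cells stably expressing hCAR with CYP2B6 luciferase reporter stimulated by CITCO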)). Settings: CAR reporter cell assay, antagonist mode, luciferase; series mostly up to 40 µM; activity change, negative = inhibition: at the top concentration.
Procedure, shortened: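 Antagonist mode: CAR reporter luminescence (ONE-Glo) in HepG2-CYP2B6-hCAR cells stimulated with 48 uM CITCO (final) over 24 h at 37 C, compounds titrated; viability read first by CellTiter-Fluor fluorescence.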

Sequence of Nuclear receptor subfamily 1 group I member 3 (Homo sapiens) (Q14994 whole entry, looked up): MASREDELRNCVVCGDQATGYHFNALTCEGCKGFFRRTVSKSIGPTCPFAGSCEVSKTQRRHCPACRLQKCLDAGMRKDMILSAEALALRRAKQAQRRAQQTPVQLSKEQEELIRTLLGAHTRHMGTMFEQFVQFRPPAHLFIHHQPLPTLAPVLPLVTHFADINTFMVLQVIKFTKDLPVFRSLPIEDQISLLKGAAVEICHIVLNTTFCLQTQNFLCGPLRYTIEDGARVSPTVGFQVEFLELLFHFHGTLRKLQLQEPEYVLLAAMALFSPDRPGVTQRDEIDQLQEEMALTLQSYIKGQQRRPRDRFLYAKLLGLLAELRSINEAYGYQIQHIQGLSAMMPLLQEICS

| SMILES | activity change, negative = inhibition |
| --- | --- |
| Nc1nc2ncc(CNc3ccc(C(=O)N[C@@H](CCC(=O)O)C(=O)O)cc3)nc2c(=O)[nH]1 | 16% (inactive) |
| O=C1O[C@H]([C@@H](O)CO)C(O)=C1O | -28.6% (inactive) |
| Oc1ccc(/C=C/c2cc(O)cc(O)c2)cc1 | 164% (inactive) |
| C/C=C/c1ccc(OC)cc1 | -20.5% (inactive) |
| OC[C@H]1O[C@@H](OCCc2ccc(O)cc2)[C@H](O)[C@@H](O)[C@H]1O | -2.28% (inactive) |
| Cn1c(=O)c2c(ncn2C)n(C)c1=O | -26.5% (inactive) |
| COc1ccc2cc3[n+](cc2c1OC)CCc1cc2c(cc1-3)OCO2 | 37% (inactive) |
| C[C@]12CC[C@H](O)CC1=CC[C@@H]1[C@@H]2CC[C@]2(C)C(=O)CC[C@@H]12 | 33.6% (inactive) |

The compounds below were run against Metallo-beta-lactamase type 2 (Klebsiella pneumoniae) (UniProt C7C422) (assay: qHTS to identify inhibitors of the New Delhi Metallo-beta-lactamase (NDM): assay validation screen against the NCATS LOPAC Collection (AID 1794843;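 note: nitrocefin turnover by NDM-1 measured as 485 nm absorbance at plateau; % is set by controls: 0 for no effect and ±100 for the full control effect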)). Settings: NDM-1 enzyme, nitrocefin hydrolysis, absorbance 485 nm; series mostly up to 38.4 µM; activity change, negative = inhibition: at the top concentration.
Procedure, shortened: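 Enzyme 2 nM final, 50 mM HEPES pH 7.0, 1 uM ZnSO4, 0.01% Tween20; cpds in DMSO, preincub w/ enzyme; + nitrocefin (50 uM stock); A485 at plateau; no-enzyme column as blank.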

Sequence of Metallo-beta-lactamase type 2 (Klebsiella pneumoniae) (C7C422 whole entry, looked up): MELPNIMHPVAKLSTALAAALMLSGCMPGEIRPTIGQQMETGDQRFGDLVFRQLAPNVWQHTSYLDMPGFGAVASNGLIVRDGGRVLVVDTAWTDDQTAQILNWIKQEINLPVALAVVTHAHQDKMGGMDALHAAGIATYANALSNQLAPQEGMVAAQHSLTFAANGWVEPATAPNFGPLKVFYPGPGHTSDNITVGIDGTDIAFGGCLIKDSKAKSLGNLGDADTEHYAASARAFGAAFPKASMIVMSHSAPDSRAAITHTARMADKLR

| SMILES | activity change, negative = inhibition |
| --- | --- |
| NC(=O)CN1CCCC1=O | 1.66% (inactive) |
| COC(=O)C1=CCCN(C)C1 | 4.15% (inactive) |
| COc1ccc(C(=O)N2CCCC2=O)cc1 | 0.445% (inactive) |
| O=C(O)c1nn(Cc2ccc(Cl)cc2Cl)c2ccccc12 | 29.2% (inactive) |

What follows are compounds tested against Glutathione peroxidase 1 (Homo sapiens) (UniProt P07203) (assay: Primary qHTS Assay for Inhibitors of Recombinant Selenoprotein Glutathione Peroxidase 1 (GPX1) (AID 1845191; note: nearly all actives have a fitted effect of over 65% in size; for activity, negative = inhibition: % is set by controls: 0 for no effect and ±100 for the full control effect)). Settings: recombinant GPX1, GR-coupled NADPH fluorescence, 15 min; series mostly up to 48.8 µM; activity, negative = inhibition: at the top concentration.
Procedure, shortened: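 NADPH consumption tracked by fluorescence at 340/450 nm between t=0 and t=15 min, room temperature. Final mix: 10 nM GPX1, 100 nM glutathione reductase, 1 mM GSH, 0.5 mM NADPH, 0.5 mM cumene hydroperoxide, 0.01% BSA; 30 min compound–enzyme preincubation.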

Sequence of Glutathione peroxidase 1 (Homo sapiens) (P07203 whole entry, looked up): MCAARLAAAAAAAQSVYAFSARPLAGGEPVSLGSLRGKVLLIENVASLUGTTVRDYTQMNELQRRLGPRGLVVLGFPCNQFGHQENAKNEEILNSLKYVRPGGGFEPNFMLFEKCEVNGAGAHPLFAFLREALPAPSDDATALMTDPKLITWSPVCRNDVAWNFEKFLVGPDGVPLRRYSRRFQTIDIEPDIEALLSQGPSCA

| SMILES | activity, negative = inhibition | outcome |
| --- | --- | --- |
| O=C(O)Cc1ccccc1 | -16.4% (inactive) |  |
| Clc1ccc(CO/N=C(\Cn2ccnc2)c2ccc(Cl)cc2Cl)c(Cl)c1 |  | inactive |
| N#Cc1nn(-c2c(Cl)cc(C(F)(F)F)cc2Cl)c(N)c1S(=O)C(F)(F)F (configuration not stated) |  | inactive |
| CCC1(c2cccc(O)c2)CCCCN(C)C1 (configuration not stated) | 2.44% (inactive) |  |
| Cc1nnc2n1-c1sc(CCC(=O)N3CCOCC3)cc1C(c1ccccc1Cl)=NC2 | -4.63% (inactive) |  |
| CC[C@]1(O)CC[C@H]2[C@@H]3CCC4=CCCC[C@@H]4[C@H]3CC[C@@]21C | -28.8% (inactive) |  |
| CN(C)C(=S)SSC(=S)N(C)C | -24.1% (inactive) |  |
| CC(C)C(Br)C(=O)NC(N)=O (configuration not stated) | -13.6% (inactive) |  |
| C[C@H](N)[C@H](O)c1ccc(O)c(O)c1 | -8.86% (inactive) |  |
| CCCCCCCCCCCC[N+](C)(C)CCOc1ccccc1 |  | inactive |
| CCOC(=O)C1(c2ccccc2)CCN(CCc2ccc(N)cc2)CC1 | -20.1% (inactive) |  |
| CC1COC2(c3ccccc3Cl)c3cc(Cl)ccc3NC(=O)CN12 (configuration not stated) | -15.4% (inactive) |  |
| CC(CC(C(N)=O)(c1ccccc1)c1ccccc1)N(C)C (configuration not stated) |  | inactive |
| C=CC[C@]1(O)CC[C@H]2[C@@H]3CCC4=CC(=O)CCC4=C3C=C[C@@]21C | -20.7% (inactive) |  |
| CC1=C2[C@H]3OC(=O)[C@@H](C)[C@@H]3CC[C@@]2(C)C=CC1=O | 3.24% (inactive) |  |
| NC(=O)CN1CCCC1=O |  | inactive |

| SMILES | activity, negative = inhibition | outcome |
| --- | --- | --- |
| CC#C[C@]1(O)CC[C@H]2[C@@H]3C[C@H](C)C4=CC(=O)CC[C@]4(C)[C@H]3CC[C@@]21C | -6.4% (inactive) |  |
| C[C@@H]1O[C@@H](O[C@@H]2C=C3CC[C@@H]4[C@H](CC[C@]5(C)[C@@H](c6ccc(=O)oc6)CC[C@]45O)[C@@]3(C)CC2)[C@H](O)[C@H](O)[C@H]1O |  | inactive |
| COC(=O)C1=CCCN(C)C1 |  | inactive |
| Cc1cccc(Cc2cnc[nH]2)c1C |  | inactive |
| C=CCOC(Cn1ccnc1)c1ccc(Cl)cc1Cl (configuration not stated) | 4.44% (inactive) |  |
| NC(=O)OCCCc1ccccc1 |  | inactive |
| Clc1ccc(CSC(Cn2ccnc2)c2ccc(Cl)cc2Cl)cc1 (configuration not stated) | -10.6% (inactive) |  |
| COP(=O)(OC)OC=C(Cl)Cl | 1.83% (inactive) |  |
| CNC(C)Cc1ccccc1OC (configuration not stated) | -12.5% (inactive) |  |
| C[C@@H]1CC[C@H]2[C@@H](C)C(=O)O[C@@H]3O[C@@]4(C)CC[C@@H]1[C@]32OO4 |  | inactive |
| COc1ccc(C(=O)N2CCCC2=O)cc1 |  | inactive |
| O=C(O)c1nn(Cc2ccc(Cl)cc2Cl)c2ccccc12 |  | inactive |
| Oc1ccc([C@H]2CNCc3c2ccc(O)c3O)cc1O | -30.1% (inactive) |  |
| Cc1nnc2n1-c1sc(CCc3ccc(CC(C)C)cc3)cc1C(c1ccccc1Cl)=NC2C (configuration not stated) | -26.6% (inactive) |  |
| C=CCN1CC[C@]23CCCC[C@H]2[C@H]1Cc1ccc(O)cc13 | -28.1% (inactive) |  |
| C[C@]12CC[C@H](O)CC1=CC[C@@H]1[C@@H]2CC[C@]2(C)C(=O)CC[C@@H]12 |  | inactive |
